Only a selection was taken, and hits are over-represented in it overall.
MITF inhib: blocks MITF activity; inhibition, % (concentration not given with the values); TRPM1 promoter luciferase, luminescence, 24 h; 0.28% of 37,000 active; AID 2240; in the data active = inhibition above about 85%; inconclusive = no clear call, values can overlap the other calls; inactive = below about 68%;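 also: human melanocyte line stably carrying TRPM1 promoter luciferase reporter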
Shh pathway inh: blocks Sonic Hedgehog signaling | Shh-LIGHT2 Gli-luciferase reporter, 30 h | inhibition, % (test concentration not listed) | 2.1% of 22,000 active;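 active = mean inhibition across valid replicates above about 65%, limit read from the data; inconclusive = mean under the limit, yet half or more replicates past it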;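 also: pathway switched on by Shh-conditioned medium diluted 1 in 25 in low serum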
BJeLR viab HTS: compounds reducing viability of BJeLR cells. viability loss activity score, % (test concentration not listed). BJeLR fibroblasts viability, CellTiterGlo ATP luminescence, 48 h; HRASV12, hTERT and SV40 LT/ST transformed. 0.64% of 30,000 active. AID 2275; in the data active = viability loss activity score above about 50%; inconclusive = no clear call, values can overlap the other calls; inactive = below about 35%;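 also: higher score means fewer live cells and less ATP luminescence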
Large screens that a line does not name were inactive; ! = a repeat was not active.

CCCCn1c(CCNC(=O)C(C)C)nc2ccccc21	none (no result: MITF inhib, Shh pathway inh)
COC(=O)c1ccc(OC(=O)CCN2C(=O)c3ccccc3C2=O)cc1	none (no result: MITF inhib, Shh pathway inh)
Cc1noc(C)c1NC(=O)Nc1ccc2c(c1)C(=O)N([C@H](C)CO)C[C@@H](C)[C@@H](CN(C)Cc1ccc(Oc3ccccc3)cc1)O2	Shh pathway inh 67.2
Clc1ccc(COC(Cn2ccnc2)c2ccc(Cl)cc2Cl)c(Cl)c1 (stereo unspecified)	Shh pathway inh 64.5!
CSc1nc2ccc3nc(NC(=O)c4ccccc4C)sc3c2s1	none (no result: MITF inhib, Shh pathway inh)
COc1cc2c(c(OC)c1OC)-c1ccc(OC)c(=O)cc1[C@@H](NC(C)=O)CC2	Shh pathway inh 91.2, BJeLR viab HTS 59.5
C[C@H](CO)N1C[C@H](C)[C@H](CN(C)Cc2ccc(Oc3ccccc3)cc2)Oc2ccc(NC(=O)NC3CCCCC3)cc2C1=O	none (no result: Shh pathway inh)
O=C(Nc1cccc(F)c1)C1CCN(c2ncnc3c2sc2cccc(F)c23)CC1	none (no result: MITF inhib, Shh pathway inh)
COC(=O)c1cn(C(=O)CCc2ccccc2)c2ccccc12	none (no result: MITF inhib, Shh pathway inh)
Cc1ccc(S(=O)(=O)N(C)C[C@@H]2Oc3c(NC(=O)Nc4ccc(F)cc4)cccc3C(=O)N([C@H](C)CO)C[C@@H]2C)cc1	Shh pathway inh 116.6
O=C(CSC1CC(=O)N(c2ccc(Cl)cc2)C1=O)Nc1ccc(Cl)cc1 (stereo unspecified)	none (no result: Shh pathway inh, BJeLR viab HTS)
O=C(O)COc1ccc(NC(=O)c2ccccc2-c2ccccc2C(=O)O)cc1	none (no result: Shh pathway inh, BJeLR viab HTS)
O=C1c2c(O)cc(O)cc2O[C@@H](c2ccc(O)cc2)[C@H]1[C@@H]1C(=O)c2c(O)cc(O)cc2O[C@H]1c1ccc(O)cc1	Shh pathway inh 72.1
CC(C)NC(=O)Nc1ccc2c(c1)C(=O)N([C@H](C)CO)C[C@@H](C)[C@@H](CN(C)Cc1ccc(-c3ccccc3)cc1)O2	Shh pathway inh 66.5
O=c1c2ccccc2[nH]c(=S)n1C1CCCC1	none (no result: MITF inhib, Shh pathway inh)
C[N+]1(C/C=C2/COCO2)CCCCC1	none
CC1CC(=O)[C@]2(C)CC[C@]3(C)C(C(=O)C(O)C4[C@@]5(C)CC[C@H](O)C(C)(C(=O)O)C5CC[C@]43C)C2C1C (stereo partly specified)	Shh pathway inh 81.5, BJeLR viab HTS 105.7
C/C=C(/C)C(=O)O[C@@H]1c2cc(OC)c(OC)cc2-c2c(ccc(OC)c2OC)C[C@H]2C(=O)OC[C@H]12	none
CCOc1ccc(C(=O)Nc2ccc(OCC(=O)O)cc2)cc1	none (no result: Shh pathway inh, BJeLR viab HTS)
CN(C(=S)Nc1ccccc1)C1CCC(C2OCCO2)CC1O (stereo unspecified)	none (no result: MITF inhib, Shh pathway inh)
C[C@@H]1O[C@@H](O[C@H]2[C@H](O[C@H]3CC[C@@]4(C)C(CC[C@]5(C)C4CC=C4C6CC(C)(C)CC[C@]6(C(=O)O[C@@H]6O[C@H](CO[C@@H]7O[C@H](CO)[C@@H](O[C@@H]8O[C@@H](C)[C@H](O)[C@@H](O)[C@H]8O)[C@H](O)[C@H]7O)[C@@H](O)[C@H](O)[C@H]6O)CC[C@]45C)C3(C)C)OC[C@H](O)[C@@H]2O)[C@H](O)[C@H](O)[C@H]1O (stereo partly specified)	none (no result: MITF inhib, BJeLR viab HTS)
CC1CC[C@@]2(OC1)O[C@H]1CC3C4CC=C5C[C@@H](O[C@@H]6O[C@H](CO)[C@@H](O[C@@H]7O[C@@H](C)[C@H](O)[C@@H](O)[C@H]7O)[C@H](O)[C@H]6O[C@@H]6O[C@@H](C)[C@H](O)[C@@H](O)[C@H]6O)CC[C@]5(C)C4CC[C@]3(C)[C@@]1(O)[C@@H]2C (stereo partly specified)	Shh pathway inh 79.6, BJeLR viab HTS 92.0
CC1=C(C(=O)N(C)C2CCCCC2)C2(CCC(C)CC2)OC1=O (stereo unspecified)	none (no result: MITF inhib, Shh pathway inh)
C=CCOC(Cn1ccnc1)c1ccc(Cl)cc1Cl (stereo unspecified)	none
CCCCCC(=O)Cc1cc(O)c(O)c2c1C(=O)Oc1cc(O)c(C(=O)O)c(CCCCC)c1O2	Shh pathway inh 74.8, BJeLR viab HTS 99.1
O=C(NCc1cccnc1)/C(=C\c1ccc(Br)cc1)S(=O)(=O)c1ccccc1	none (no result: MITF inhib, Shh pathway inh)
S=c1nccc(-c2ccc3c(c2)CCO3)[nH]1	none
CCC(=O)Nc1ccc(C#N)cc1	none (no result: MITF inhib, Shh pathway inh)
C=CCn1c(=S)sc2c(Sc3nnc(-c4ccco4)o3)ncnc21	Shh pathway inh 73.0, BJeLR viab HTS 63.1
Cc1ccc(S(=O)(=O)N(C)C[C@@H]2Oc3c(NC(=O)Nc4ccc(F)cc4)cccc3C(=O)N([C@@H](C)CO)C[C@@H]2C)cc1	Shh pathway inh 107.8
C[C@H](CO)N1C[C@H](C)[C@H](CN(C)Cc2ccc(Cl)c(Cl)c2)Oc2c(NS(=O)(=O)c3ccc(F)cc3)cccc2C1=O	Shh pathway inh 85.5
C[C@@H]1CN([C@H](C)CO)C(=O)c2cccc(NC(=O)C3CC3)c2O[C@@H]1CN(C)Cc1ccc(Cl)c(Cl)c1	Shh pathway inh 78.4
CCCCC/C=C\C/C=C\C/C=C\C/C=C\CCCCCC(=O)O	none
CC1(C)C(=O)C=C[C@@]2(C)C1C=C[C@]1(C)C2CC[C@@]2(C)[C@H](c3ccoc3)OC(=O)C3OC321 (stereo partly specified)	MITF inhib 101.2
C[C@@H]1CN([C@@H](C)CO)C(=O)c2cccc(NS(=O)(=O)c3cccs3)c2O[C@@H]1CN(C)Cc1ccc(Cl)c(Cl)c1	none
C[C@H](CO)N1C[C@H](C)[C@H](CN(C)Cc2ccc(Cl)c(Cl)c2)Oc2c(NC(=O)C3CCCCC3)cccc2C1=O	none
OC(CSc1nccc(-c2ccc3c(c2)OCCO3)n1)C(F)(F)F (stereo unspecified)	none (no result: MITF inhib, Shh pathway inh)
COc1ccc(C2=Nc3ccccc3SC(c3ccccc3)C2)cc1 (stereo unspecified)	Shh pathway inh 80.3
COc1ccc(-c2nc3ccccc3s2)cc1	BJeLR viab HTS 60.0
CC1=C(CO)C(=O)OC([C@@H](C)C2CC[C@H]3C4C[C@H]5O[C@]56[C@@H](O)C=CC(=O)[C@]6(C)C4CC[C@]23C)C1 (stereo partly specified)	MITF inhib 90.4, Shh pathway inh inconclusive
O=C(CSc1nc2cc(Cl)ccc2s1)Nc1ccc2c(c1)OCCO2	none (no result: Shh pathway inh, BJeLR viab HTS)
C=C1C(C2(C)C=CC(=O)C(C)(C)C2CC(=O)OC)CC[C@@]2(C)[C@H](c3ccoc3)OC(=O)C3OC132 (stereo partly specified)	Shh pathway inh inconclusive, BJeLR viab HTS 91.1
Cc1c(C(=O)NCc2ccccc2)oc2c1C(=O)CCC2	none (no result: MITF inhib, Shh pathway inh)
C=CCn1c(=S)sc2c(SCC(N)=O)ncnc21	none (no result: MITF inhib, Shh pathway inh)
COC(=O)C[C@H]1C(C)(C)C(=O)[C@@H]2CC3=C4CC(=O)O[C@@H](c5ccoc5)[C@]4(C)CCC3[C@@]1(C)C2=O (stereo partly specified)	none
COc1ccc(CN2C(=O)C(O)(CC(=O)c3ccc(C)s3)c3ccccc32)cc1OC (stereo unspecified)	none (no result: Shh pathway inh, BJeLR viab HTS)
Cc1ccc(S(=O)(=O)N(C)C[C@@H]2Oc3c(NC(=O)Nc4ccc(F)cc4)cccc3C(=O)N([C@@H](C)CO)C[C@H]2C)cc1	none
Nc1cc(=O)nc(SCC(=O)NCc2ccccc2)n1-c1ccccc1	none
Cc1oc(-c2ccc(Cl)cc2)nc1CN1CCC(C(=O)NC(C)CCc2ccccc2)CC1 (stereo unspecified)	none (no result: MITF inhib, Shh pathway inh)
CCC(C)CC(C)/C=C\C1OC2=C(C(=O)OC2(C)O)C(O)C1O (stereo unspecified)	MITF inhib inconclusive, Shh pathway inh inconclusive, BJeLR viab HTS 104.0
O=C(NC1CCCCC1)N1c2ccccc2CCc2ccccc21	none (no result: MITF inhib, Shh pathway inh)
C[C@H](CO)N1C[C@H](C)[C@@H](CN(C)S(=O)(=O)c2ccc(F)cc2)Oc2c(NC(=O)Nc3ccc(F)cc3)cccc2C1=O	none
CC1CCc2c(sc(NC(=O)c3nc4ncccn4n3)c2C(N)=O)C1 (stereo unspecified)	none (no result: Shh pathway inh, BJeLR viab HTS)
